SMILES strings stand for the structures. Records with an inconclusive call do not appear. Calls of active or inactive are those of the source. How the source made its calls, unless noted: active means hit-call score of the fitted dose curve at least 0.9, where 1 is the maximum; inactive means score below 0.9.

Read-out in experiment [1]: solute carrier (SLC22A1), SLC22A1 (gene 6580)
In words: LTEA_HepaRG_SLC22A1: Life Technologies and Expression Analysis (LTEA) Assay for solute carrier (SLC22A1) using HepaRG (AID 2283524). Particulars: mRNA level, 48 h; actives raise or lower the signal. The procedure, abridged: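 Transcript level of SLC22A1 quantified by qRT-PCR (normalized to three housekeeping genes) after 48 h chemical exposure of HepaRG cells, eight concentrations up to 100 µM, half-log steps, 0.5% DMSO vehicle. Gain or loss relative to DMSO fitted bidirectionally.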

Read-out in experiment [2]: Pyruvate Dehydrogenase Kinase 4 (PDK4), PDK4 (gene 5166)
Put plainly: LTEA_HepaRG_PDK4: Life Technologies and Expression Analysis (LTEA) Assay for Pyruvate Dehydrogenase Kinase 4 (PDK4) using HepaRG (AID 2283525). Particulars: mRNA level, 48 h; actives raise or lower the signal. The procedure, abridged:
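Readout is qRT-PCR of PDK4 transcript, normalized to three housekeeping genes, with bidirectional fitting against 0.5% DMSO vehicle. Differentiated HepaRG cells were treated 48 h in serum-free induction medium, duplicate wells, eight-point half-log series topping at 100 uM.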

Read-out in experiment [3]: NAD(P)H dehydrogenase [quinone] 1 (NQO1), NQO1 (gene 1728)
Put plainly: LTEA_HepaRG_NQO1: Life Technologies and Expression Analysis (LTEA) Assay for NAD(P)H dehydrogenase [quinone] 1 (NQO1) using HepaRG (AID 2283526). Particulars: mRNA level, 48 h; actives raise or lower the signal. Summed up:
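In this assay, gene expression is read by qRT-PCR after 48 h exposure of HepaRG cells to eight concentrations (max 100 uM, half-log) in 0.5% DMSO. Each chemical runs in duplicate, and activity is scored relative to vehicle.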

Read-out in experiment [4]: Nuclear factor erythroid 2-related factor 2 (Homo sapiens) (UniProt Q16236)
Put plainly: LTEA_HepaRG_NFE2L2: Life Technologies and Expression Analysis (LTEA) Assay for Nuclear factor erythroid 2-related factor 2 (NFE2L2) Transcription Factor using HepaRG (AID 2283527).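 Further: TaqMan qRT-PCR transcript level normalised to ACTB GAPDH and POLR2A housekeeping genes.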 Particulars: mRNA level, 48 h; actives raise or lower the signal. Summed up:
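NFE2L2 transcript level was read by qRT-PCR (housekeeping ACTB/GAPDH/POLR2A normalisation) after 48 h chemical treatment of HepaRG in serum-free induction medium. Duplicate 8-point half-log curves, top 100 uM, 0.5% DMSO vehicle; up- or down-regulation fitted against vehicle.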

Read-out in experiment [5]: succinate dehydrogenase complex iron sulfur subunit B (SDHB), SDHB (gene 6390)
Put plainly: LTEA_HepaRG_SDHB: Life Technologies and Expression Analysis (LTEA) Assay for succinate dehydrogenase complex iron sulfur subunit B (SDHB) using HepaRG (AID 2283528). Particulars: mRNA level, 48 h; actives raise or lower the signal. The procedure, abridged: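 HepaRG cells (~100,000/well, plated 48 h) exposed in duplicate for 48 h in serum-free induction medium to 8-point half-log series from 100 uM in 0.5% DMSO; mRNA by qRT-PCR normalised to ACTB, GAPDH, POLR2A; bidirectional fit versus DMSO.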

Read-out in experiment [6]: solute carrier (SLCO1B1), SLCO1B1 (gene 10599)
Put plainly: LTEA_HepaRG_SLCO1B1: Life Technologies and Expression Analysis (LTEA) Assay for solute carrier (SLCO1B1) using HepaRG (AID 2283530). Particulars: mRNA level, 48 h; actives raise or lower the signal. Summed up:
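Differentiated human HepaRG cells, plated 48 h, switched to serum-free induction medium and exposed in duplicate for 48 h to 8 half-log concentrations (top 100 uM) in 0.5% DMSO. SLCO1B1 mRNA by TaqMan qRT-PCR, normalized to ACTB/GAPDH/POLR2A.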

Read-out in experiment [7]: sulfotransferase 2A1 (SULT2A1), SULT2A1 (gene 6822)
Put plainly: LTEA_HepaRG_SULT2A1: Life Technologies and Expression Analysis (LTEA) Assay for sulfotransferase 2A1 (SULT2A1) using HepaRG (AID 2283531). Particulars: mRNA level, 48 h; actives raise or lower the signal. The procedure, abridged: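 Differentiated human HepaRG cells in serum-free induction medium were exposed for 48 h to eight half-log concentrations (top 100 uM, 0.5% DMSO). SULT2A1 mRNA was measured by qRT-PCR, normalized to ACTB, GAPDH and POLR2A, and fitted bidirectionally against DMSO.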

Read-out in experiment [8]: Transforming Growth Factor (TGFA), TGFA (gene 7039)
Put plainly: LTEA_HepaRG_TGFA: Life Technologies and Expression Analysis (LTEA) Assay for Transforming Growth Factor (TGFA) using HepaRG (AID 2283532). The settings on record: mRNA level, 48 h; actives raise or lower the signal. Summed up:
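TGFA transcript quantified by qRT-PCR (Fluidigm arrays) against three housekeeping genes, after 48 hours chemical treatment of HepaRG cells. Top concentration 100 uM with half-log dilutions, 8 points, duplicates, 0.5% DMSO.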

Read-out in experiment [9]: Transforming Growth Factor (TGFB1), TGFB1 (gene 7040)
In words: LTEA_HepaRG_TGFB1: Life Technologies and Expression Analysis (LTEA) Assay for Transforming Growth Factor (TGFB1) Transporter using HepaRG (AID 2283533). Particulars: mRNA level, 48 h; actives raise or lower the signal. The procedure, abridged: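 Differentiated human HepaRG cells in serum-free induction medium were exposed in duplicate for 48 h to eight concentrations (top 100 uM, half-log steps, 0.5% DMSO). TGFB1 mRNA was quantified by qRT-PCR, normalized to ACTB, GAPDH, POLR2A, and fitted bidirectionally against DMSO.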

Read-out in another experiment: TIMP1, TIMP1 (gene 7076)
In words: LTEA_HepaRG_TIMP1: Life Technologies and Expression Analysis (LTEA) Assay for TIMP1 using HepaRG (AID 2283534).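 Further: TaqMan qRT-PCR signal normalized to ACTB GAPDH and POLR2A housekeeping genes.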 Particulars: mRNA level, 48 h; actives raise or lower the signal. Summed up:
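Differentiated human HepaRG cells in serum-free induction medium were exposed 48 h to chemicals (8 half-log concentrations, top 100 uM, 0.5% DMSO). TIMP1 mRNA was quantified by TaqMan qRT-PCR, normalized to ACTB/GAPDH/POLR2A; bidirectional fit versus DMSO.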

Read-out in experiment [10]: Thyroid Hormone Responsive (THRSP), THRSP (gene 7069)
Put plainly: LTEA_HepaRG_THRSP: Life Technologies and Expression Analysis (LTEA) Assay for Thyroid Hormone Responsive (THRSP) using HepaRG (AID 2283536). The settings on record: mRNA level, 48 h; actives raise or lower the signal. The procedure, abridged:
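THRSP transcript quantified by Fluidigm qRT-PCR against three housekeeping genes after 48 h chemical exposure of HepaRG cells in serum-free induction medium; eight-point half-log series, top 100 uM, 0.5% DMSO vehicle, duplicate wells.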

Read-out in experiment [11]: Cellular tumor antigen p53 (Homo sapiens) (UniProt P04637)
In words: LTEA_HepaRG_TP53: Life Technologies and Expression Analysis (LTEA) Assay for Tumor Protein P53 (TP53) using HepaRG (AID 2283537). The settings on record: mRNA level, 48 h; actives raise or lower the signal. Summed up:
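Differentiated HepaRG cells in serum-free induction medium exposed 48 h in duplicate to 8 half-log concentrations, top 100 uM, 0.5% DMSO. TP53 mRNA by TaqMan qRT-PCR (Fluidigm), normalized to ACTB, GAPDH, POLR2A; fitted bidirectionally versus DMSO.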

Read-out in experiment [12]: UDP glucuronosyltransferase (UGT1A1), UGT1A1 (gene 54658)
In words: LTEA_HepaRG_UGT1A1: Life Technologies and Expression Analysis (LTEA) Assay for UDP glucuronosyltransferase (UGT1A1) using HepaRG (AID 2283538). Particulars: mRNA level, 48 h; actives raise or lower the signal. Summed up: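 mRNA induction or loss of UGT1A1, by TaqMan qRT-PCR, in duplicate HepaRG wells after 48 h exposure to half-log dilutions topping at 100 uM; DMSO (0.5%) served as baseline.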

Read-out in experiment [13]: UDP glucuronosyltransferase (UGT1A6), UGT1A6 (gene 54578)
Put plainly: LTEA_HepaRG_UGT1A6: Life Technologies and Expression Analysis (LTEA) Assay for UDP glucuronosyltransferase (UGT1A6) using HepaRG (AID 2283539). Particulars: mRNA level, 48 h; actives raise or lower the signal. Summed up: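 Human HepaRG cells were dosed for 48 h in serum-free induction medium with 0.5% DMSO vehicle, eight-point half-log series from 100 uM, in duplicate. UGT1A6 mRNA was measured by qRT-PCR, normalized to ACTB, GAPDH, POLR2A, and fitted bidirectionally against DMSO.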

Read-out in experiment [14]: X-box binding protein 1 (XBP1), XBP1 (gene 7494)
In words: LTEA_HepaRG_XBP1: Life Technologies and Expression Analysis (LTEA) Assay for X-box binding protein 1 (XBP1) using HepaRG (AID 2283540). Particulars: mRNA level, 48 h; actives raise or lower the signal. Summed up:
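Differentiated human HepaRG cells in serum-free induction medium were exposed in duplicate for 48 h to eight half-log concentrations up to 100 uM in 0.5% DMSO. XBP1 mRNA was quantified by qRT-PCR, normalised to ACTB, GAPDH and POLR2A, with bidirectional fitting against DMSO.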

The nature of experiment [15]: LTEA_HepaRG_LDH_cytotoxicity: Cytotoxicity Assessment in the Life Technologies and Expression Analysis (LTEA) Assay (AID 2283563; active means hit-call score of the fitted dose curve at least 0.9, where 1 is the maximum;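 on AC50: LDH activity released into spent culture medium as a marker of cell death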). Summed up: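 Differentiated human HepaRG cells, plated 48 h beforehand, were switched to serum-free induction medium and exposed for 48 h to eight half-log concentrations (top 100 uM) in 0.5% DMSO. LDH was measured in spent medium; activity was fitted relative to DMSO vehicle.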

A short description of experiment [16]: TOX21_p53_BLA_p2_viability: Viability Assessment in the Tox21 HCT-116 p53 Agonism Beta-lactamase Assay, Phase 2 (AID 2283591; active means hit-call score of the fitted dose curve at least 0.9, where 1 is the maximum;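 further: compound exposure lasted 16 h at 37 °C; actives lower the ATP signal meaning cytotoxicity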). Summed up: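 Cytotoxicity readout: CellTiter-Glo ATP luminescence, 30 min at room temperature, after the beta-lactamase read. Cells were HCT116 exposed 16 h at 37C to compounds pin-transferred at 217-fold dilution from DMSO stocks.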

Read-out in experiment [17]: Signal transducer and activator of transcription 3 (Homo sapiens) (UniProt P40763)
In words: LTEA_HepaRG_STAT3: Life Technologies and Expression Analysis (LTEA) Assay for Signal transducer and activator of transcription (STAT3) using HepaRG (AID 2283529). The settings on record: mRNA level, 48 h; actives raise or lower the signal. The procedure, abridged:
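STAT3 transcript quantified by qRT-PCR against three housekeeping genes (ACTB, GAPDH, POLR2A), fitted both directions relative to DMSO. HepaRG cultures exposed 48 h to eight half-log concentrations, top 100 uM, 0.5% DMSO, serum-free induction medium.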

Read-out in experiment [18]: Tumor necrosis factor receptor 1 (TNFRSF1A), TNFRSF1A (gene 7132)
In words: LTEA_HepaRG_TNFRSF1A: Life Technologies and Expression Analysis (LTEA) Assay for Tumor necrosis factor receptor 1 (TNFRSF1A) using HepaRG (AID 2283535). Particulars: mRNA level, 48 h; actives raise or lower the signal. The procedure, abridged:
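Differentiated human HepaRG cells were exposed in duplicate for 48 h in serum-free induction medium to eight concentrations (top 100 uM, half-log steps, 0.5% DMSO). TNFRSF1A mRNA was quantified by qRT-PCR, normalized to ACTB, GAPDH and POLR2A, then fitted bidirectionally against DMSO.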

Experiment [19] is described as follows: ATG_XTT_Cytotoxicity: Cytotoxicity Assessment in the Attagene TRANS-FACTORIAL HepG2 Assay (AID 2283584; active means hit-call score of the fitted dose curve at least 0.9, where 1 is the maximum). Summed up:
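HepG2 human liver cells, transiently transfected with multiple GAL4-UAS reporter units, were dosed and read at 24 h by XTT as cell number. Loss of signal was fitted relative to DMSO negative control baseline.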

Cellular tumor antigen p53 (Homo sapiens), sequence (P04637 whole entry, looked up): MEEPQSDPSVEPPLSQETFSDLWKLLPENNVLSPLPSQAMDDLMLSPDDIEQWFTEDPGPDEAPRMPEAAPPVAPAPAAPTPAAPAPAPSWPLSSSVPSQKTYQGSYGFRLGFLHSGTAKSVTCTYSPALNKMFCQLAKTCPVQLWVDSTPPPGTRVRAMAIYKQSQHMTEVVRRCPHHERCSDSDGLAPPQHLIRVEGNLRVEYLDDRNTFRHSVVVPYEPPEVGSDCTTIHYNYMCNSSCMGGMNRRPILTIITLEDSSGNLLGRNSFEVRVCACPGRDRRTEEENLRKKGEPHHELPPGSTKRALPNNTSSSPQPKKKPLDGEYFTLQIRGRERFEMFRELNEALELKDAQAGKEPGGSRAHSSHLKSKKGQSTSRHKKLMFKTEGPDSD
Nuclear factor erythroid 2-related factor 2 (Homo sapiens), sequence (Q16236 whole entry, looked up): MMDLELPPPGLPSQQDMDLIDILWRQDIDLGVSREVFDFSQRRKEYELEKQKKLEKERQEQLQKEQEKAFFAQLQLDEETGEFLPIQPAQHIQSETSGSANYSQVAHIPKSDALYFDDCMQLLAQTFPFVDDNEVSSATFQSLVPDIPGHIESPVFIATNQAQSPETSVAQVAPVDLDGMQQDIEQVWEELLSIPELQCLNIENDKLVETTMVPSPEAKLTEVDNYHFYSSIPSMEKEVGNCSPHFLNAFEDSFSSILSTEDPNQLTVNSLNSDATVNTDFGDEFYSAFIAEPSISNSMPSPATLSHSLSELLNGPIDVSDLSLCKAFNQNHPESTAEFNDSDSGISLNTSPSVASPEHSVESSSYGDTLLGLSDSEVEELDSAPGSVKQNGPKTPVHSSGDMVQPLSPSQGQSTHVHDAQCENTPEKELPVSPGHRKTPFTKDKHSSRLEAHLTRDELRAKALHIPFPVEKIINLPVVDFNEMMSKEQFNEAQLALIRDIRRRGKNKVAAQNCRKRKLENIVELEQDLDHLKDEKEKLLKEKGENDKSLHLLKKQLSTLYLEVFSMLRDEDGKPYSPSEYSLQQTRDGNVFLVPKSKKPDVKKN
Signal transducer and activator of transcription 3 (Homo sapiens), sequence (P40763 whole entry, looked up): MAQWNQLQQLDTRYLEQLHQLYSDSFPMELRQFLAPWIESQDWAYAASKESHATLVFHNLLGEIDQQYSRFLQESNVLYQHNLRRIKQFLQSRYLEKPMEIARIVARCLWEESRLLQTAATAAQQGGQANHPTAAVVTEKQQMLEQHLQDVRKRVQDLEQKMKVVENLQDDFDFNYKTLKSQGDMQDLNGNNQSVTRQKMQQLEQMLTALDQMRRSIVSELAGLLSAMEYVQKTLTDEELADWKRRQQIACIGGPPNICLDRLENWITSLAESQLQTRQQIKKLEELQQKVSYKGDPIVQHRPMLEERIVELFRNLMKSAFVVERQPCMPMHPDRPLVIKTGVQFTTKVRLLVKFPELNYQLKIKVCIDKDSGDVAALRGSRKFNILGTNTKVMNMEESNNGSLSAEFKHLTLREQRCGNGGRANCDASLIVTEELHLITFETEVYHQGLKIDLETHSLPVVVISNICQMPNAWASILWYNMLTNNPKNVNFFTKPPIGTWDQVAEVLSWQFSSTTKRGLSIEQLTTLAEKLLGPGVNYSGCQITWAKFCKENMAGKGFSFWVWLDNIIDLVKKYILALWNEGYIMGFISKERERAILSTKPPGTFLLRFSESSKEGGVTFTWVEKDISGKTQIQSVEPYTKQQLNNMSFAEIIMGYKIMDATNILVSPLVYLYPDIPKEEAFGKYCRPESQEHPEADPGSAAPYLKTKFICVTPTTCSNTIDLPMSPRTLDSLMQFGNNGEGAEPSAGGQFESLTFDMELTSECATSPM

For `c1ccc(N=Nc2ccccc2)cc1`, the result in experiment [1], in experiment [2], in experiment [3], in experiment [4], in [5] and in experiment [6] was inactive. Besides, the outcome is “inactive” in [7]; “inactive” in [8]; “inactive” in experiment [9]; “inactive” with TIMP1, TIMP1 (gene 7076); “inactive” in experiment [10]; “inactive” in [11]. Further, the molecule was classed as inactive in experiment [12], in experiment [13], in [14], in [15] and in [16].

Regarding `CCCCCOC(=O)c1ccccc1C(=O)OCCCCC`, the call in experiment [1], in [2], in experiment [3], in experiment [4], in experiment [5] and in experiment [17] was inactive. For the same molecule, the outcome in experiment [6] is “inactive”; in experiment [7] it was “inactive”; in experiment [8] it was “inactive”; in the experiment with TIMP1, TIMP1 (gene 7076) it was “inactive”; in experiment [18], “inactive”; in experiment [10], “inactive”. For the same molecule, the outcome in experiment [11], in experiment [12], in experiment [13], in experiment [14], in experiment [15] and in experiment [19] was inactive. The outcome in experiment [16] was inactive.

In the case of `O=C(O)C1C2CCC(O2)C1C(=O)O` (stereo not given), the AC50 (commonly the midpoint of the concentration-response curve, whichever way the signal moves) is 70.7 µM (active) in experiment [1]; 69 µM (active) in experiment [6]; 76 µM (active) in experiment [7]; 34.7 µM (active) in [10]; 50 µM (active) in experiment [12]; 75.1 µM (active) in [15]. Further, the molecule was called inactive in experiment [2], in experiment [3], in [4], in [5], in [17] and in experiment [8]. In addition, the outcome with TIMP1, TIMP1 (gene 7076) is “inactive”; in experiment [18] it was “inactive”; in [11], “inactive”; in [13] it was “inactive”; in experiment [14] it was “inactive”; in experiment [19], “inactive”. Moreover, in [16], the molecule was classed as inactive.
